The source of these data is PubChem BioAssay (EPA / NIEHS).

Molecules are shown by their SMILES. Several values for one entry are separate records, joined by “and”; a condition that tells them apart may be missing. Equal values may be shown once. The source holds several records for some structures; these can differ, active in one and inactive in another. Activity calls are given as the source filed them. How the source made its calls: active means hit-call score of the fitted dose curve at least 0.9, where 1 is the maximum; inactive means score below 0.9.

Read-out in assay [1]: KRT18 (gene 3875)
Kind of assay: BSK_BF4T_Keratin818: BioMAP Diversity Plus: BF4T Assay for Keratin 818 Biomarker Activity (AID 2284266). To be noted: primary human bronchial epithelial cells with fibroblasts. A digest of the protocol: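 Keratin 8/18 levels quantified by ELISA after 24 h chemical treatment of bronchial epithelial cell/dermal fibroblast co-cultures, fitted in positive direction relative to DMSO. Parallel SRB staining tracks overt cytotoxicity.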

The nature of assay [2]: BSK_MyoF_SRB: Viability Assessment in the BioMAP Diversity Plus: MyoF Assay (AID 2284267).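 Further: total protein by SRB absorbance in parallel cultures as cytotoxicity measure; cells assessed 24 h after compound addition.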 The note with it: primary human lung fibroblasts. A digest of the protocol: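 In this viability endpoint, fibroblasts from human lung are treated for 24 h, TCA-fixed, SRB-stained (0.1%) and read at 560 nm. Gain of signal relative to DMSO defines activity.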
Read-out in assay [3]: Matrix Metallopeptidase 1 (MMP1), MMP1 (gene 4312)
Kind of assay: BSK_MyoF_MMP1: BioMAP Diversity Plus: MyoF Assay for Matrix Metallopeptidase 1 (MMP1) Biomarker Activity (AID 2284268). The note with it: primary human lung fibroblasts. The procedure, abridged:
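MMP1 measured by ELISA 24 h after dosing primary human lung fibroblasts; cytotoxicity checked in parallel cultures by sulforhodamine B total-protein staining read at 560 nm.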

Read-out in assay [4]: TIMP metallopeptidase inhibitor 1 (TIMP1), TIMP1 (gene 7076)
Kind of assay: BSK_MyoF_TIMP1: BioMAP Diversity Plus: MyoF Assay for TIMP metallopeptidase inhibitor 1 (TIMP1) Biomarker Activity (AID 2284269). The note with it: primary human lung fibroblasts. The procedure, abridged: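 TIMP-1 levels were determined by ELISA in human lung fibroblasts treated for 24 h. DMSO served as negative control and baseline for upward curve fitting.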

Read-out in assay [5]: Matrix Metallopeptidase 1 (MMP1), MMP1 (gene 4312)
Kind of assay: BSK_BF4T_MMP1: BioMAP Diversity Plus: BF4T Assay for Matrix Metallopeptidase 1 (MMP1) Biomarker Activity (AID 2284270). To be noted: primary human bronchial epithelial cells with fibroblasts. A digest of the protocol: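 MMP-1 quantified by ELISA in primary human bronchial epithelial/dermal fibroblast co-cultures, 24 hours post-dosing, with DMSO as baseline; parallel sulforhodamine B staining (560 nm) tracks overt cytotoxicity.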

Read-out in assay [6]: Matrix Metallopeptidase 3 (MMP3), MMP3 (gene 4314)
Kind of assay: BSK_BF4T_MMP3: BioMAP Diversity Plus: BF4T Assay for Matrix Metallopeptidase 3 (MMP3) Biomarker Activity (AID 2284271). The note with it: primary human bronchial epithelial cells with fibroblasts. The procedure, abridged:
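MMP-3 level read by ELISA after 24 h chemical exposure of bronchial epithelial cell/dermal fibroblast co-cultures, fitted upward relative to DMSO. Parallel cultures stained with 0.1% SRB after TCA fixation gauge overt cytotoxicity.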

Read-out in assay [7]: Tissue plasminogen activator (tPA), PLAT (gene 5327)
Kind of assay: BSK_BF4T_tPA: BioMAP Diversity Plus: BF4T Assay for Tissue plasminogen activator (tPA) Biomarker Activity (AID 2284272). To be noted: primary human bronchial epithelial cells with fibroblasts. The procedure, abridged:
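tPA level quantified by ELISA at 24 h post-treatment in bronchial epithelial/dermal fibroblast co-cultures, gain of signal scored against DMSO baseline. Parallel cultures stained with 0.1% SRB (560 nm) to flag overt cytotoxicity.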

Read-out in assay [8]: Plasminogen Activator Inhibitor-1 (PAI1), SERPINE1 (gene 5054)
Kind of assay: BSK_BF4T_PAI1: BioMAP Diversity Plus: BF4T Assay for Plasminogen Activator Inhibitor-1 (PAI1) Biomarker Activity (AID 2284273). The note with it: primary human bronchial epithelial cells with fibroblasts. The procedure, abridged: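 PAI-1 levels quantified by ELISA 24 h post-dosing in bronchial epithelial cell plus dermal fibroblast cultures. Signal gain referenced to DMSO baseline. Sulforhodamine B total-protein staining of parallel wells checked cytotoxicity.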

The nature of assay [9]: BSK_BF4T_SRB: Viability Assessment in the BioMAP Diversity Plus: BF4T Assay (AID 2284274). To be noted: primary human bronchial epithelial cells with fibroblasts. The procedure, abridged: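 Cytotoxicity measured as total protein: cells fixed with 10% TCA, stained with 0.1% SRB, read at 560 nm. Bronchial epithelial/dermal fibroblast co-culture, 24 h after dosing, with positive-direction fitting relative to DMSO.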

Read-out in assay [10]: urokinase Plasminogen Activator (uPA), PLAU (gene 5328)
Kind of assay: BSK_BF4T_uPA: BioMAP Diversity Plus: BF4T Assay for urokinase Plasminogen Activator (uPA) Biomarker Activity (AID 2284275). The note with it: primary human bronchial epithelial cells with fibroblasts. A digest of the protocol:
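uPA levels measured by ELISA at 24 hours in BF4T cultures (bronchial epithelial cells plus dermal fibroblasts) and compared with DMSO; cytotoxicity tracked in parallel cultures by sulforhodamine B staining.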

Read-out in assay [11]: Matrix Metallopeptidase 9 (MMP9), MMP9 (gene 4318)
Kind of assay: BSK_BF4T_MMP9: BioMAP Diversity Plus: BF4T Assay for Matrix Metallopeptidase 9 (MMP9) Biomarker Activity (AID 2284276). To be noted: primary human bronchial epithelial cells with fibroblasts. A digest of the protocol:
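MMP-9 levels were measured by ELISA after 24 h exposure of bronchial epithelial cell/dermal fibroblast co-cultures, with DMSO as baseline. Parallel cultures were stained with 0.1% SRB after TCA fixation, read at 560 nm, to flag overt cytotoxicity.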

Read-out in assay [12]: Interleukin-8 (IL8), CXCL8 (gene 3576)
Kind of assay: BSK_IMphg_IL8: BioMAP Diversity Plus: IMphg Assay for Interleukin-8 (IL8) Biomarker Activity (AID 2284277). To be noted: primary human endothelial cells with macrophages. The procedure, abridged:
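IL-8 levels were measured by ELISA 24 h after dosing in primary human venular endothelial cell–macrophage cultures, referenced to DMSO; parallel SRB staining monitored overt cytotoxicity.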

Read-out in assay [13]: Intercellular Adhesion Molecule 1 (ICAM1), ICAM1 (gene 3383)
Kind of assay: BSK_BE3C_ICAM1: BioMAP Diversity Plus: BE3C Assay for Intercellular Adhesion Molecule 1 (ICAM1) Biomarker Activity (AID 2284278).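 Further: cell-surface ICAM-1 protein level quantified by ELISA.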 To be noted: primary human bronchial epithelial cells. The procedure, abridged:
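hu bronchial epithelial primary cells, 24 h cpd exposure, ICAM-1 ELISA; gain-of-signal fit vs DMSO baseline.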

Read-out in assay [14]: Interferon-inducible T-cell alpha chemoattractant (ITAC), CXCL11 (gene 6373)
Kind of assay: BSK_BE3C_ITAC: BioMAP Diversity Plus: BE3C Assay for Interferon-inducible T-cell alpha chemoattractant (ITAC) Biomarker Activity (AID 2284279). To be noted: primary human bronchial epithelial cells. The procedure, abridged: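 The assay measures I-TAC levels by ELISA in human primary bronchial epithelial cell cultures 24 hours after chemical treatment. Values reflect signal increase over the DMSO baseline.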

Read-out in assay [15]: Interleukin-8 (IL8), CXCL8 (gene 3576)
Kind of assay: BSK_BE3C_IL8: BioMAP Diversity Plus: BE3C Assay for Interleukin-8 (IL8) Biomarker Activity (AID 2284280). The note with it: primary human bronchial epithelial cells. The procedure, abridged: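 Dose human bronchial epithelial cells with chemical; incubate 24 h; quantify IL-8 by ELISA; fit response upward versus DMSO controls.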

Read-out in assay [16]: Epidermal growth factor receptor (EGFR), EGFR (gene 1956)
Kind of assay: BSK_BE3C_EGFR: BioMAP Diversity Plus: BE3C Assay for Epidermal growth factor receptor (EGFR) Biomarker Activity (AID 2284281). To be noted: primary human bronchial epithelial cells. A digest of the protocol: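 ELISA read-out of EGFR levels on human bronchial epithelial primary cells collected 24 h post-dosing. DMSO served as negative control and baseline for gain-of-signal fitting.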

Read-out in assay [17]: KRT18 (gene 3875)
Kind of assay: BSK_BE3C_Keratin818: BioMAP Diversity Plus: BE3C Assay for Keratin 818 Biomarker Activity (AID 2284282). To be noted: primary human bronchial epithelial cells. A digest of the protocol:
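In this multiplexed primary-cell system, bronchial epithelial cells were dosed and harvested at 24 h. Keratin 8/18 was determined by ELISA and analysed for increases over DMSO controls.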

Read-out in assay [18]: Matrix Metallopeptidase 9 (MMP9), MMP9 (gene 4318)
Kind of assay: BSK_BE3C_MMP9: BioMAP Diversity Plus: BE3C Assay for Matrix Metallopeptidase 9 (MMP9) Biomarker Activity (AID 2284283). To be noted: primary human bronchial epithelial cells. A digest of the protocol: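 Cells were dosed, incubated 24 h, then assayed for MMP-9 by ELISA; activity was fitted upward against DMSO. The system used human lung primary bronchial epithelial cells, with SRB total-protein staining run alongside for cytotoxicity.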

Read-out in assay [19]: Plasminogen activator inhibitor-1 (PAI1), SERPINE1 (gene 5054)
Kind of assay: BSK_CASM3C_PAI1: BioMAP Diversity Plus: CASM3C Assay for Plasminogen activator inhibitor-1 (PAI1) Biomarker Activity (AID 2284284). The note with it: primary human coronary artery smooth muscle cells.

Read-out in assay [20]: Monocyte Chemoattractant Protein-1 (MCP1), CCL2 (gene 6347)
Kind of assay: BSK_hDFCGF_MCP1: BioMAP Diversity Plus: hDFCGF Assay for Monocyte Chemoattractant Protein-1 (MCP1) Biomarker Activity (AID 2284285). To be noted: primary human foreskin fibroblasts. The procedure, abridged:
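MCP-1 ELISA readout was taken 24 hours after dosing primary human dermal fibroblasts in the hDFCGF system, with DMSO as baseline. Parallel sulforhodamine B staining of total protein tracked overt cytotoxicity.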

As usually defined, the AC50 is the concentration giving half of the maximal activity seen. Regarding `OCC(F)(OC(F)(F)C(F)(OC(F)(F)C(F)(F)C(F)(F)F)C(F)(F)F)C(F)(F)F` (stereo unspecified), the outcome (in the assay with KRT18 (gene 3875) [1]; in assay [3]; in [4]; in assay [5]; in assay [6]; in [7]) was inactive. Also, the result in assay [8], in [9], in assay [10], in assay [11], in assay [12] and in [13] was inactive. The result (in assay [14]; in assay [15]; in assay [16]; with KRT18 (gene 3875) [17]; in assay [18]; in assay [19]) was inactive. Further, the concentration at half-maximal activity (AC50) in assay [2] was 2.54 µM (active) and 3.33 µM (active); in [7] it was 4.28 µM (active); in assay [14] it was 5.2 µM (active); in assay [20], 4.79 µM (active) and 2.83 µM (active).

Regarding `CC(C)(CO)CO`, the outcome (in assay [13]; in assay [14]; in assay [15]; in assay [16]; in the assay with KRT18 (gene 3875) [17]; in [18]) was inactive. The result in assay [19] and in [20] was inactive.

Consider `c1ccc(Sc2ccccc2)cc1`, for which the AC50 in assay [2] is 34.8 µM (active); in [3], 30.8 µM (active); in assay [4], 32.3 µM (active).

Take `CCCCCCCCCCCCS`: the AC50 was 20 µM (active) in assay [2] and 5.81 µM (active) in [3]. The outcome in [4] was inactive.

In the case of `CCn1cc(C(=O)O)c(=O)c2ccc(C)nc21`, the result (in assay [13]; in assay [14]; in assay [15]; in assay [16]; with KRT18 (gene 3875) [17]; in assay [18]) was inactive. The result in [19] and in assay [20] was inactive.

As for `c1ccc(OCCOc2ccccc2)cc1`, the result (in [13]; in assay [14]; in [15]; in assay [16]; in the assay with KRT18 (gene 3875) [17]; in assay [18]) was inactive. Further, the result in [19] and in assay [20] was inactive.

As to `CC=CC(=O)C1=C(C)C=CCC1(C)C`, the outcome in assay [2], in assay [3] and in assay [4] was inactive.

In the case of `O=S1(=O)CC(Cl)(Cl)C(Cl)(Cl)C1`, the AC50 in assay [2] was 2.14 µM (active); in [3], 3.45 µM (active); in assay [4], 3.94 µM (active).

Regarding `CC(C)(C)c1cccc(O)c1`, the result in [2], in [3] and in assay [4] was inactive.
